Assay outcomes (PubChem BioAssay)
In the library only some 12% were active in any assay of this set; here they are far more common.
FMDV antiviral – High Throughput Screening for Foot and Mouth Disease Virus Antivirals | Potency, µM (doses to about 57.9 µM), without a hit: at the highest dose activity change, negative = inhibition, actives largely listed as inhibitors | actives 1.2% (n = 410,000) | FMDV antiviral cell-based qHTS | AID 1159524, 2015; calls by dose curve; tested in HEK293T cells; also: read-out not given here; potency is read from the fitted curve at half-maximal effect; % is scaled to controls: 0 for no effect and ±100 for the full control effect; nearly all actives have a fitted effect of over 45% in size
Cycloheximide cs – Cycloheximide Counterscreen for Small Molecule Inhibitors of Shiga Toxin; cell reporter, cycloheximide protein synthesis inhibition counterscreen; max response, %; actives 12% (n = 300,000); in the data active = max response mostly above about 13%, no sharp cut-off; inactive = mostly below about 14%; also: read at 38.3 µM for the half of the compounds with a filed dose; 0% is about no effect
Sm TGR block – qHTS Assay for the Inhibitors of Schistosoma Mansoni Peroxiredoxins; Schistosoma mansoni thioredoxin glutathione reductase (TGR), Q962Y6; purified TGR, DTNB reduction, TNB absorbance 405 nm; Potency, µM (top dose mostly 114 µM), for the others: at the top dose activity change, negative = inhibition, usual class: inhibitors; actives 3% (n = 360,000); AID 485364, 2010; active = well fitted inhibition curve with a large enough effect; inconclusive = small, poorly fitted or top-dose-only effect; inactive = no such curve, though single readings can be large or run the other way; also: potency is read from the fitted curve at half-maximal effect; % is scaled to controls: 0 for no effect and ±100 for the full control effect; nearly all actives have a fitted effect of over 60% in size
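Kinetic colorimetric format: TGR-catalysed, NADPH-driven DTNB reduction monitored via TNB absorbance. Enzyme dispensed at 20 nM; compound exposure 15 min at room temperature before reaction start.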
Shiga toxin inh – A qHTS for Small Molecule Inhibitors of Shiga Toxin; inhibition, % at 38.7 µM; actives 9.2% (n = 290,000); AID 2315, 2010; Vero cells, Shiga toxin protein synthesis inhibition reporter; in the data active = inhibition mostly above about 28%, no sharp cut-off; inactive = mostly below about 43%; also: 0% is about no effect
The depositor's hits bear a star; ? = inconclusive; nt = not tested or not shown; + = active, no number; [ ] = remark or other dose.

SMILES	FMDV antiviral	Cycloheximide cs	Sm TGR block	Shiga toxin inh
COc1ccc(S(=O)(=O)N(Cc2ccccc2)Cc2nc3ccccc3c(=O)[nH]2)cc1	-7%	-2	?	3
Fc1ccccc1/C=C1\CCCC2=C1Nc1nnnn1C2c1ccccc1F (stereo unspecified)	-23%	0	6.3µM*	-9
Cc1ccc(NC(=S)NCCC2=CCCCC2)cc1	52%	34*	-10%	89*
Cc1ccc(C)n1-c1c(C(=O)NCCCN2CCN(c3ccc(F)cc3)CC2)sc2ncccc12	?	nt	0%	nt
O=C(Nc1ccc2ccccc2c1)c1onc2c1CCCC2	-49%	28*	-26%	64*
CN(C)/C=N/c1ncc(C(=O)c2ccc(Cl)cc2)s1	1%	43*	6%	58*
COc1ccccc1Nc1nnc(SCc2nnc(-c3cc(OC)c(OC)c(OC)c3)o2)s1	0%	-2	0%	22
O=C(CSC(=S)N1CCCCC1)N1N=CCC1c1ccccc1 (stereo unspecified)	19%	71*	-2%	163*
C/C(CC(=O)Nc1ccc(N(C)C)cc1)=N\NC(=O)c1ccncc1	2%	17	?	28
O=C(NCc1cccnc1)c1ccc(NC(=O)c2ccco2)cc1	40%	12	-6%	-2
COc1cc(/C=N/NC(N)=O)ccc1OC(=O)c1ccco1	0%	0	-6%	-15
O=C(Nc1ccccn1)c1cc2ccccc2cc1O	41%	31*	5%	96*
Cn1cc([N+](=O)[O-])c(C(=O)NC2CCCCCCC2)n1	nt	6	-1%	7
Cc1ccc(/C=C/c2onc(C)c2S(=O)(=O)N2CCC(C(=O)N3CCOc4ccc(C)cc43)CC2)cc1	-16%	nt	1%	nt
CCOc1ccccc1NC(=O)c1cn(C2CCCC2)c(=O)c2c1c1ccccc1n2C	-26%	nt	-2%	nt
COc1ccc(NC(=O)c2sc3nc4c(cc3c2N)CN(Cc2ccccc2)CC4)cc1OC	?	nt	-4%	nt
COc1ccccc1N1CCN(C(=O)c2cc(-c3ccco3)on2)CC1	0%	8	56µM*	5
[O-]/[N+](=C\c1ccc(F)cc1)c1ccccc1	nt	18*	-2%	6
COc1cc(C2CC(=O)N(CC(=O)Nc3ccccc3F)c3ccccc3S2)cc(OC)c1OC (stereo unspecified)	?	nt	3%	nt
O=C(c1ccc(Cn2c(=S)[nH]c3ccc(N4CCOCC4)cc3c2=O)cc1)N1CCN(c2ccc(F)cc2)CC1	42%	37*	3%	88*
Cc1ccc(C)c(NC(=O)CSc2nnc(-c3ccccc3C)o2)c1	4%	-5	5%	8
CC(=O)Nc1ccc(NC(=O)CCCSc2nc3ccccc3s2)cc1	16%	19*	5%	24
Cc1ccc(NC(=O)CN2C(=O)CSc3ccc(S(=O)(=O)N(C)C)cc32)c(C)c1	9%	nt	-1%	nt
COc1ccc(C(=O)C2CCCN(Cc3c(C)[nH]c4ccccc34)C2)c(OC)c1 (stereo unspecified)	nt	-1	35µM*	-4
Cc1ccc(-c2nn3c(=O)cc(CN4CCN(C(=O)Nc5cc(Cl)ccc5C)CC4)nc3s2)cc1	1%	nt	-6%	nt
SMILES	FMDV antiviral	Cycloheximide cs	Sm TGR block	Shiga toxin inh
C#CCNC(=O)C1=C[C@@H](C2CCCCC2)[C@H](CCCO)[C@@H](OCC)O1	-23%	0	40µM*	-17
O=C(c1ccc2c(c1)N(Cc1ccc(F)cc1)C(=O)c1ccccc1S2(=O)=O)N1CCN(Cc2ccccc2)CC1	-14%	nt	4%	nt
Cc1ccc(O)c(C2=NNC(c3ccc(Cl)cc3)C2)c1 (stereo unspecified)	3%	59*	45µM*	70*
Cc1ccc(NC(=O)c2ccc(Cl)nc2)cc1	64%	34*	4%	140*
Cc1ccc(S(=O)(=O)c2cn(C)c3cc(N4CCCC(C)C4)c(F)cc3c2=O)c(C)c1 (stereo unspecified)	-15%	nt	-11%	nt
COc1ccc(-c2csc(N3C(=O)C4C5c6ccccc6C(c6ccccc65)C4C3=O)n2)cc1 (stereo unspecified)	-13%	-4	7%	-6
Cc1occc1-c1nnc(SCC(=O)c2ccccc2)n1CC1CCCO1 (stereo unspecified)	9%	20*	28µM*	31
Cc1cccc(Nc2ncnc3onc(-c4cccc(Cl)c4)c23)c1C	?	8.2*	-13%	12
CCc1ccc(NC(=S)Nc2cc(OC)c(NC(=O)C(C)C)cc2OC)cc1	-18%	23*	0%	16
O=Cc1c(-c2ccccc2)cc2oc3ccccc3cc1-2	-5%	40*	7%	72*
Cc1nc(SCc2c(F)cccc2Cl)n[nH]1	20%	15*	0%	24
COc1ccc(Cl)cc1NC(=O)CSc1nc(-c2ccccc2)c2ccccc2n1	-26%	nt	2%	nt
CCc1ccc(C(=O)COC(=O)c2cccc(N3C(=O)c4c(C)nc5ccccc5c4C3=O)c2)cc1	24%	56*	-10%	103*
Cc1cccc(Nc2nc(-c3sc(C)nc3C)cs2)c1	?	29*	19%	50*
COCCn1nnnc1SCC(=O)c1ccccc1	42%	14*	-4%	34
O=C(Nc1cccc(C(F)(F)F)c1)C(=O)N1CCCCC1	23%	11*	1%	24
CC1=C(c2ccc(C)c(C)c2)S(=O)(=O)N=C1N1CCC(C(=O)NCCc2ccco2)CC1	14%	nt	-14%	nt
FC(F)Sc1ccc(NC(=S)NC2CCCC2)cc1	30%	38*	5%	64*
NC(=O)c1cc(Cc2ccccc2)sc1NC(=O)c1ccco1	54%	47*	9%	78*
O=C(O)COc1ccc(C(=O)Cc2ccc3c(c2)OCCCO3)c(O)c1	nt	-1	?	11
O=C(NCc1ccco1)c1ccc2c(=O)n(Cc3ccco3)c(SCC(=O)N3CCCC3)nc2c1	-3%	33*	?	39*
COc1ccc(/C=N/NC(=O)c2ccccc2O)cc1Cn1nnc2ccccc21	10%	22*	7%	50*
CCS(=O)(=O)N1CCc2cc(C(=O)Nc3ccc(OC)c(Cl)c3)ccc21	-16%	nt	-4%	nt
CCOC(=O)Cc1csc(NC(=O)Nc2cccc(Cl)c2)n1	?	8.9*	-9%	26
O=C(O)c1ccc(NC(=S)NC(=O)C(c2ccccc2)c2ccccc2)cc1	0%	-1	?	-16
SMILES	FMDV antiviral	Cycloheximide cs	Sm TGR block	Shiga toxin inh
N#Cc1ccc(CN2CCCC3(CCN(S(=O)(=O)c4ccccc4)CC3)C2)cc1	-26%	nt	nt	nt
Cc1ccc2onc(CNC(=O)N(C)Cc3ccccc3)c2c1	9%	nt	-3%	nt
Cc1cc(NC(=O)Nc2nc3c(s2)CCCCCC3)ccc1Br	-2%	nt	-5%	nt
Cn1cccc1C1Nc2ccccc2NC2=C1C(=O)CC(C)(C)C2 (stereo unspecified)	4%	31*	-17%	64
CN(C)c1ccc(NC(N)=S)cc1	-9%	4	1%	17
Cc1ccc(S(=O)(=O)N2CCN(C(=O)CSc3ncc(C(F)(F)F)cc3Cl)CC2)cc1	-42%	-1	35µM*	3
CN(C)/N=C/C=C1\CC/C(=C\c2ccc(F)c(F)c2)C1=O	4%	nt	nt	nt
Cc1cc(Cl)n2c(nc3ccccc32)c1C#N	7.9µM*	-2	3.2µM*	17
CC(C)OCCCNC(=O)CCCn1c(SCC(N)=O)nc2c(sc3ccccc32)c1=O	-18%	nt	7%	nt
O=C(CNC(=S)NC(=O)c1ccccc1)c1ccccc1	-11%	23*	-8%	44*
CCOc1ccc(-c2nc3c(C#N)c[nH]n3c2NC2CCCC2)cc1	-10%	nt	0%	nt
CCOC(=O)c1c(C)[nH]c(C)c1S(=O)(=O)N1CCCC(C(=O)NCc2cccc(OC)c2)C1 (stereo unspecified)	24%	nt	5%	nt
Cc1coc2c1c(C)cc1oc(=O)cc(C)c12	0%	nt	13%	nt
COc1ccc(NC(=O)c2cc3ccccc3cc2O)cc1	-1%	33*	-13%	62*
